According to PubChem BioAssay:
A number with no mark means an inactive call. No rule for the calls is given here.

Assay: inhibitors of hydroxyurea-induced Chk1 phosphorylation, primary screen, imaging, HeLa, phospho-Chk1 nuclear intensity (AID 1187); also: test concentration not given here
Conditions: hydroxyurea-induced phospho-Chk1 immunofluorescence imaging, higher = more signal

Compound	z-score
CS(=O)(=O)CCOC(=O)C1=CC(CCCO)=CC(c2ccc(CN3CCCC3)cc2)N(Cc2sc3ccccc3c2Cl)C=C1C(=O)OCCS(C)(=O)=O (centres undefined)	0.969
Cc1ccc(F)cc1S(=O)(=O)N[C@@H]1CCN(Cc2ccc(Br)cc2)C1	-0.335
CO[C@H]1O[C@H](CO)[C@@H](OC(=O)Nc2ccccc2)[C@H](OC(=O)c2cc3ccccc3[nH]2)[C@H]1OC(=O)c1cc2ccccc2[nH]1	-0.562
CCCCC(CC)C(O)C1C=CC2C(=O)N(C)C(=O)C2N1Nc1ccccc1 (centres undefined)	-0.174
CCC#CCN(Cc1ccccc1Br)[C@H](/C=C/C1CC1)[C@@H](O)Cc1ccccc1	-0.875
O=C1N(Cc2ccccc2)c2ccccc2C[C@]12N=C(c1ccc(OCCCO)cc1)O[C@@H]2c1ccccc1	-0.154
Cn1cccc1C(O)C1C=CC2C(=O)N(c3ccccc3)C(=O)C2N1Nc1ccccc1 (centres undefined)	-0.436
C=CCC(OC(C)=O)[C@@H]1[C@@H](N(Cc2ccc(-c3cccc(C(F)(F)F)c3)o2)C(=O)c2ccc(-c3ccccc3)cc2)c2cc(OCCCO)ccc2N1C(=O)Cc1ccc2ccccc2c1 (some centres undefined)	0.291
CCOC(=O)C1=C[C@@H](c2ccccc2)N(S(=O)(=O)c2ccc(C)cc2)[C@H]1c1ccc(OC)cc1	-0.614
